# In PMC5540273 (PLoS ONE, 2017):
# Assays:
# Settings in all cases: concentration: 1 μM, replicates: in singlicate; n = 1
# GRK1 = tested on: GRK1
# GRK2 = tested on: T1, GRK2
# T1 construct: gene ADRBK1
# GRK3 = tested on: T2, GRK3
# T2 construct: gene ADRBK2
# GRK4 = tested on: GRK4
# GRK7 = tested on: GRK7
# GSK3A = tested on: GSK3A
# GSK3B = tested on: GSK3B
# HASPIN = tested on: T3, HASPIN
# T3 construct: gene GSG2
# HCK = tested on: HCK
# HIPK1 = tested on: HIPK1
# HIPK2 = tested on: HIPK2
# HIPK3 = tested on: HIPK3
# HIPK4 = tested on: HIPK4
# HPK1 = tested on: HPK1
# HUNK = tested on: HUNK
# ICK = tested on: ICK
# IGF1R = tested on: IGF1R
# IKK-alpha = tested on: T4, IKK-alpha
# T4 construct: gene CHUK
# IKK-beta = tested on: T5, IKK-beta
# T5 construct: gene IKBKB
# IKK-epsilon = tested on: T6, IKK-epsilon
# T6 construct: gene IKBKE
# 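Also: KINOMEscan kinase panel screen.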
SMILES,%Inh (GRK1),%Inh (GRK2),%Inh (GRK3),%Inh (GRK4),%Inh (GRK7),%Inh (GSK3A),%Inh (GSK3B),%Inh (HASPIN),%Inh (HCK),%Inh (HIPK1),%Inh (HIPK2),%Inh (HIPK3),%Inh (HIPK4),%Inh (HPK1),%Inh (HUNK),%Inh (ICK),%Inh (IGF1R),%Inh (IKK-alpha),%Inh (IKK-beta),%Inh (IKK-epsilon)
Cl.c1ccc(Cn2ncc3cc(Nc4ncnc5ccccc45)ccc32)cc1 [GW273749],0%,0%,0%,0%,0%,10%,14%,8%,0%,0%,0%,0%,0%,20%,0%,0%,0%,0%,31%,24%
FC(F)(F)c1cc(Nc2nccc(-c3c(-c4ccc(Cl)cc4)nn4ncccc34)n2)ccc1Cl [GW829351],0%,0%,0%,10%,0%,26%,0%,0%,0%,3%,0%,0%,0%,0%,67%,0%,0%,0%,0%,0%
O=C(NCCCN1CCCC1=O)c1cnc(NCc2cc(Cl)ccc2Cl)nc1NC1CCNCC1,33%,2%,22%,0%,68%,0%,0%,0%,3%,5%,0%,0%,13%,20%,0%,0%,0%,0%,0%,0%
Cl.Cl.c1ccc(-c2cc3ccncc3cc2OC2CCNCC2)cc1 [GSK1122999],0%,0%,0%,9%,10%,21%,18%,89%,0%,5%,0%,20%,0%,51%,27%,0%,0%,72%,98.7%,9%
Nc1nc(-c2cccnc2)c(-c2ccnc3ccccc23)s1 [GW684083],0%,1%,39%,8%,0%,11%,7%,83%,0%,11%,0%,0%,0%,28%,0%,0%,13%,20%,0%,21%
N#Cc1ccc(Oc2ccc(Nc3ncnc4cc[nH]c34)cc2Cl)cc1,27%,0%,7%,12%,14%,19%,0%,0%,21%,32%,32%,10%,4%,0%,1%,0%,0%,2%,17%,12%
CCc1nc(-c2cccc(C)c2)c(-c2ccnc(NC(=O)c3ccccc3)c2)s1,0%,25%,7%,0%,17%,0%,0%,0%,27%,25%,9%,0%,0%,0%,0%,59%,2%,0%,0%,100%
COc1ccc(NC(=O)c2ccc(-c3cc(-c4nnc(C)o4)ccc3C)cc2)cc1 [GW595885],0%,0%,99.2%,22%,0%,32%,0%,21%,0%,0%,0%,10%,0%,24%,3%,4%,0%,25%,24%,0%
Oc1ccc2ncnc(Nc3ccc(OCc4ccccc4)cc3)c2c1 [GI262866],7%,0%,6%,18%,0%,0%,0%,17%,0%,0%,58%,6%,0%,41%,8%,7%,0%,7%,16%,0%
Cc1ccc(NC(=O)c2cccc(C#N)c2)cc1-c1ccc(C(=O)Nc2ccncc2)cc1 [GSK1398463],0%,0%,20%,11%,0%,20%,9%,0%,37%,0%,0%,8%,0%,40%,0%,35%,14%,32%,36%,15%
CC(C)N1CCC(n2cnc(-c3ccc(F)cc3)c2-c2ccnc(N)n2)CC1 [SB-223132],0%,0%,0%,4%,0%,17%,0%,12%,0%,30%,0%,0%,11%,0%,0%,0%,0%,0%,0%,0%
